The list is not random: actives were taken first. Their share in the collection is about 3.5%.
MITF inh = human MITF inhibition, primary screen; O75030; AlphaScreen MITF homodimerization, bead proximity signal; inhibition, % at 2.6 µM; 650,000 compounds, 0.91% hits; in the data active = inhibition above about 50%;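 also: 0% = vehicle wells with protein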
GPR151 activ = human GPR151 activation; Q8TDV0; AID 1508602; 650,000 compounds, 1% hits; PathHunter beta-arrestin GPR151 cells, luminescence; activation, % at 11.2 µM; in the data active = activation above about 4.9%;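 also: 0% = median of compound wells and 100% = cells with positive control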
FBW7 activator = activators of human E3 ligase FBW7; normalized activity (activation), % at 26.1 µM; Q969H0; AlphaScreen FBW7–phospho-cyclin E peptide binding, activator screen; 650,000 compounds, 0.13% hits; in the data active = normalized activity above about 1.9%;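 also: purified mutant Fbw7 with reduced substrate affinity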
Target sequence (Q969H0 whole entry, looked up): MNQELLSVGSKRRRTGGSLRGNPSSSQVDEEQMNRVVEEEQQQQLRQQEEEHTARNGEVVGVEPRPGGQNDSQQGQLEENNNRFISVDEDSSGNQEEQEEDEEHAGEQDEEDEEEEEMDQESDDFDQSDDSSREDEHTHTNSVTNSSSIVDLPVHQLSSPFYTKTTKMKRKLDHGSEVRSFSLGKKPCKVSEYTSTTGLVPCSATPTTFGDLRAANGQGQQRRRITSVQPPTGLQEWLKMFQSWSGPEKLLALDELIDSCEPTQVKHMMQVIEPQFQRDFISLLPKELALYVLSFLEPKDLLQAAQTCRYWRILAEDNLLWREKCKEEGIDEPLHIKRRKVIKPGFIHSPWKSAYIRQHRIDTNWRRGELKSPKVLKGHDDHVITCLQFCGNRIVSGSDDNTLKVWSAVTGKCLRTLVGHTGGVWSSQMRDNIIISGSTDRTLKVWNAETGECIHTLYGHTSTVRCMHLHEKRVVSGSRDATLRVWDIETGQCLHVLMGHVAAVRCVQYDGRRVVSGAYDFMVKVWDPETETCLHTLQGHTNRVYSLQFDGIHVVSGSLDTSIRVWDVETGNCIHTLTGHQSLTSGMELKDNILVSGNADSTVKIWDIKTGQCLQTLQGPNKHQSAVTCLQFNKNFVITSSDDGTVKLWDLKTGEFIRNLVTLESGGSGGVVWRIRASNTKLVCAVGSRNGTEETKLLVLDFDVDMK
TEAD-YAP block = TEAD-YAP interaction inhibition; 640,000 compounds, 1.4% hits; inhibition, % at 9.12 µM; HEK-TIYL cells, TEAD-Gal4/YAP UAS-luciferase luminescence; in the data active = inhibition above about 32%;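 also: 0% = median of test compound wells and 100% = reference inhibitor wells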
GPR151 conf act = confirmation of human GPR151 activators | activation, % at 11.2 µM | GPR151 PathHunter beta-arrestin cells, luminescence, 90 min; % of EA-reagent control over plate median | 6,700 tested, under 10 active | shares compounds with GPR151 activ;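 active = mean percent activation across replicates above the confirmation screen cutoff of 4.91%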
GPR119 ag = GPR119 activation, counter-screen for GPR151 activators; AID 1508611; 6,700 compounds, 0.3% hits; GPR119 PathHunter beta-arrestin cells, luminescence, 90 min; 0 = compound-well median, 100 = enzyme-acceptor control; activation, % at 11.2 µM; shares compounds with GPR151 activ;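 active = mean percent activation in the counterscreen above 29.09%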;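 also: counterscreen on off-target GPR119 to flag nonselective hits from the GPR151 activator screen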
* marks the source's active call; other numbers are inactive results; x = no result shown; ! = a repeat was not active.

SMILES	MITF inh	GPR151 activ	FBW7 activator	TEAD-YAP block	GPR151 conf act	GPR119 ag
O=C(Nc1ncc(C(O)(C(F)(F)F)C(F)(F)F)s1)c1ccccc1Cl	0	6.6*	0	-44	2	3
Nc1ccc(Oc2ccc(Cl)c3ccccc23)c(Cl)c1	4	11*	0	2	0	7
CC(=O)c1cccc(NC(=O)C(C)NS(=O)(=O)c2ccc(F)cc2)c1 (centres undefined)	-4	6.3*	0	-7	1	5
CN1CCN(S(=O)(=O)c2ccc(C3CCCCC3)cc2)CC1	4	5.3*	0	2	1	-2
CC(C)C1C2CCC(C2)C1N (centres undefined)	10	5.3*!	0	0	-1	-11
Nc1c(Cl)ncnc1N1CCN(c2ncnc(Cl)c2N)CC1	-3	5.4*	0	-3	0	7
Cc1cc(=O)oc2c3c(ccc12)OCN(c1ccc(C(=O)O)cc1)C3	-6	-1	0	1	x	x
O=S(=O)(Nc1nc2ccc(S(=O)(=O)N3CCCCC3)cc2s1)c1ccccc1	19	5.3*	0	3	-1	-9
O=S(=O)(c1ccc(F)cc1)N(CCCN1CCOCC1)Cc1cccs1	28	1	0	-8	x	x
Nc1nc(Nc2ccccc2)cc(-c2cccs2)n1	7	6.2*	0	-57	0	0
CCCCOC(=O)c1cccc(-c2ccc(/C=C3\C(=O)N(CCO)C(=O)C(C#N)=C3C)o2)c1	-5	8.9*	0	-23	0	-4
COC(=O)N[C@H]1C[C@H]2C(=O)N3CCC[C@@H]3C(=O)N2C1	22	-1	1	2	x	x
CC(C)c1ccc(N(CC(=O)NCCSc2ccccc2)S(C)(=O)=O)cc1	20	21*	1	3	-1	0
Cc1ccoc1C(=O)NCCNC(=O)c1occc1C	7	0	0	1	x	x
CSCCC(NC(=O)CCN1C(=O)c2ccccc2C1=O)C(=O)O (centres undefined)	4	1	0	1	x	x
Cc1cc(-c2n[nH]c(=S)n2-c2ccccc2)nn1C	21	18*	0	9	0	2
NS(=O)(=O)c1ccc(NC(=O)CSc2nc3cc(Cl)ccc3s2)cc1	2	6.1*	0	-5	0	20
COc1ccc(N2CCN(Cc3cccc(OC)c3OC)CC2)cc1	31	0	0	-8	x	x
Cc1cc(C)n(C(=O)CSc2ccc(Cl)cc2)n1	15	7.8*	1	8	-1	-15
CCOC(=O)C1=C(CN(C)C2CCCCC2)NC(=O)NC1c1cccs1 (centres undefined)	0	2	0	-6	x	x
COc1cc(-c2cn3c(NC(=O)c4cccs4)c(C)nc3cn2)cc(OC)c1OC	-6	5.3*	0	-5	1	11
CC1CN(CCOCCOc2c(Cl)cccc2Cl)CC(C)O1 (centres undefined)	7	8.4*	0	13	0	4
CC(C)c1ccc(NC(=O)C2C3C=CC4(O3)C2C(=O)N(Cc2cccnc2)C4C(=O)NC2CCCCC2)cc1 (centres undefined)	6	-2	0	2	x	x
COC(=O)N1CCN(Cc2ccc3c(c2)OCO3)CC1	2	-1	1	-8	x	x
Cc1ccc(-c2nc(-c3cccnc3)no2)c(Cl)c1	1	-2	0	22	x	x
SMILES	MITF inh	GPR151 activ	FBW7 activator	TEAD-YAP block	GPR151 conf act	GPR119 ag
COc1ccc(C)cc1NC(=O)CCN1CCOCC1	15	0	0	3	x	x
Cc1ccc(NC(=O)N2CCC(CN3CCC(C)CC3)CC2)c(C)c1	7	-1	0	-8	x	x
CN(C(=O)CCl)c1nc(-c2ccc(F)cc2)cs1	-4	6.1*	0	-2	0	2
Clc1cc(Br)ccc1OCCOCCn1ccnc1	45	-1	0	-26	x	x
Fc1ccc(Nc2ccn3ncc(-c4cccs4)c3n2)cc1Cl	16	3	0	5	x	x
CCC(C)NC(=O)CN(c1ccc2c(c1)OCO2)S(C)(=O)=O (centres undefined)	2	1	0	4	x	x
COC(=O)c1ccccc1NC(=O)COc1ccc(C=O)cc1	1	8.0*	0	0	0	-10
CCN(CC)c1ccc(/C=N/Nc2nn[nH]n2)c(O)c1	-12	0	0	-3	x	x
Cc1ccccc1Nc1sc(C(=O)c2ccc([N+](=O)[O-])cc2)c(N)c1C(=O)NCc1ccc(Cl)cc1	-3	6.4*	0	4	2	21
Cc1nc2cc(C(=O)NC3CCCC3)ccc2n1-c1ccc(Br)cc1	22	0	0	4	x	x
CCCCC[C@H](O)/C=C/C1=C(C/C=C\CCCC(=O)O)C(=O)CC1	-5	9.3*	x	x	0	-9
CCCCC1CCC(C(=O)OCC(=O)c2ccc(-c3ccc(Br)cc3)cc2)CC1 (centres undefined)	4	6.6*	0	9	0	-4
CC1=C(C(=O)OCC2CCCO2)C(c2cccc([N+](=O)[O-])c2)C2=C(CCCC2=O)N1 (centres undefined)	4	6.1*	0	8	0	8
COc1ccc2nc(N3CCCC3)sc2c1	12	-6	0	2	x	x
COc1ccc(N2CCN(c3ccc([N+](=O)[O-])cc3C#N)CC2)cc1	8	0	0	-5	x	x
COc1ccc(CCNC(=O)c2csc(Nc3ccc(-n4ccnc4)cc3)n2)cc1	3	6.0*	0	58*	0	30*
COc1cccc(-c2ocnc2C(=O)NCCc2ccc(F)cc2)c1	2	0	0	-10	x	x
Nc1c(S(=O)(=O)Cc2ccccc2)sc2nc(-c3cccs3)cc(-c3ccccc3)c12	-17	-1	0	-5	x	x
Cc1ccc(NC(=O)C2CC(O)CN2C(=O)OC(C)(C)C)cc1 (centres undefined)	4	1	0	4	x	x
CCCc1oc2ccc(NS(=O)(=O)c3ccc(F)cc3)cc2c1C(=O)OCC	-4	1	0	9	x	x
COc1ccc(C2C(C(N)=O)=C(C)Nc3ncnn32)cc1OC (centres undefined)	3	5.1*	0	-3	1	10
CC(C)(C)C#C/C=N/n1nnc(-c2ccccc2)n1	8	5.8*	0	-3	-1	-4
CCOC(=O)N1CCC(N(CCOC)C(=S)Nc2cccc(OC)c2)CC1	-1	8.6*	0	-14	-1	-11
CCCCNCc1cc(Cl)c(OCC(=O)NC(C)(C)C)c(OCC)c1	-10	7.0*	1	8	0	6
Cc1c(C(=O)NCCN(C)c2cccc(Cl)c2)sc2ncnc(N3CCOCC3)c12	8	-1	0	9	x	x
CC1=CC2=NC(=O)CC(C)(C(=O)N(CC(=O)NC(C)C)Cc3cccs3)N2C=C1 (centres undefined)	-4	-1	0	0	x	x
c1cc2c(cc1Nc1ccc(-c3ccc4c(c3)OCO4)cn1)OCCO2	-4	-1	0	-6	x	x
C/C(=N\NC(=O)CCCNc1cccc(C)c1)c1ccccc1	9	1	0	10	x	x
